# In PubChem BioAssay AID2685 (National Center for Advancing Translational Sciences (NCATS), 2010):
# Hit rate of the full screen: of about 320,000 compounds, about 2,100 (0.66%) were called active. Inconclusive results (about 53%) are left out. Calls come from the whole dose curve; as a rule, active = well fitted inhibition curve with a large enough effect in the signal ratio, with a control signal flat (not every such curve was filed as active); inconclusive = small, poorly fitted or top-dose-only effect, or effect the other way, or a change in a side signal; inactive = flat fitted curve, though single readings scatter; the % refers to the signal ratio. Only a selection was taken, and actives are over-represented in it overall.
# Test: qHTS Assay for Lipid Storage Modulators in Drosophila S3 Cells;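 for cell number change: cells counted by Cell Tracker Red CMTPX staining in the red channel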; for lipid storage change, negative = inhibition: % is set by controls: 0 for no effect and ±100 for the full control effect
# Details: BODIPY lipid droplet fluorescence, 18-24 h, cells fed with added oleic acid; cell number change: measured here: cell count max response; series mostly up to 46.1 µM; lipid storage change, negative = inhibition: at the top concentration
# Summary of the method: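 Drosophila S3 cells loaded with oleic acid (400 uM, as added) and compounds at several concentrations; lipid droplets imaged by 488-nm laser-scanning cytometry, 500–530 nm intensity and object ratio to cell channel. Percent activity normalized to 20 uM Triacsin C.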
# Potency is the fitted concentration of half-maximal effect.
Compound,"lipid storage change, negative = inhibition",cell number change [%],Potency,outcome
Cc1csc(Sc2ccc([N+](=O)[O-])cc2C(=O)OCC(=O)NC(=O)NC(C)(C)C)n1,,,,inactive
Cc1cccc(C(=O)NCCC(=O)NCc2ccccc2Cl)c1,,-17.5,1.84 µM (active),
COc1ccc(CCNC(=O)CN2C(=O)c3ccccc3S2(=O)=O)cc1,0.948% (inactive),8.78,,
C=CCOc1ccc(C(=O)Nc2ccccc2C(=O)NCc2cccnc2)cc1,,18.4,3.26 µM (active),
CC(OC(=O)Cc1n[nH]c(=O)c2ccccc12)C(=O)Nc1ccc(F)cc1 (stereo unspecified),,-13.8,,inactive [at 0.0737 µM]
COc1cc(C(=O)NCCc2ccc(F)cc2)c([N+](=O)[O-])cc1OC,,,,inactive
O=C(O)c1ccc(NS(=O)(=O)c2ccc(N3CCCC3)c([N+](=O)[O-])c2)cc1,0.165% (inactive),8.51,,
COc1cc(OC)c(CN2CCCN(C)CC2)cc1Br,8.41% (inactive),15.5,,
CSCC[C@H](NC(=O)Nc1cccc(C(F)(F)F)c1)C(=O)O,,-1.65,14.6 µM (active),
CCCCc1nc(C(N)=O)c2[nH]c(=O)n(-c3ccc(OC)c(OC)c3)c2n1,,,,inactive
CCOC(=O)C(=O)C1=C(N2CCOCC2)/C(=C\c2cccc([N+](=O)[O-])c2)CC1,4.84% (inactive),-9.52,,
CCC(C)(CC(=O)Nc1nccs1)c1ccccc1 (stereo unspecified),9.71% (inactive),7.48,,
CCOc1ccccc1N1C(=O)c2ccc(C(=O)O)cc2C1=O,,-1.3,4.61 µM (active),
Cc1ccc(NC(=O)Cn2nc(-c3ccccc3)nc2-c2ccccc2)c(C)c1,,-8.2,,inactive
O=C(CN1C(=O)/C(=C\c2cccc(Cl)c2)Oc2ccccc21)N1CCN(c2ccccn2)CC1,21.7% (inactive),,,
COc1cc(/C=C/C(=O)NC2CCCCC2)cc(OC)c1OC,,1.65,,inactive
Cc1cc(SC(C)C(=O)Nc2c(C)n(C)n(-c3ccccc3)c2=O)nc2ccccc12 (stereo unspecified),-14.6% (inactive),-14.4,,
O=C(NC1CCCCC1)C(c1ccc(F)cc1)N(Cc1ccco1)C(=O)Cn1nnc2ccccc21 (stereo unspecified),,19.8,16.4 µM (active),
COC(=O)/C=C/C(=O)Nc1cccnc1,6.84% (inactive),-5.59,,
Cc1c(C(=O)N(Cc2ccc(F)cc2)C2CCS(=O)(=O)C2)oc2ccccc12 (stereo unspecified),,3.58,,inactive
Cn1c(SCC(=O)NCc2ccco2)nnc1-c1ccccc1,-2.43% (inactive),-3.55,,
COc1cc(CN(C(=S)NCC(=O)NC2CC2)C2CCCC2)cc(OC)c1OC,-7.95% (inactive),4.91,,
Cc1c(OC(C)C(=O)NCC(O)c2ccccc2)ccc2c3c(c(=O)oc12)CCCC3 (stereo unspecified),,9.43,29.1 µM (active),

Compound,"lipid storage change, negative = inhibition",cell number change [%],Potency,outcome
Cc1ccc(C)c(S(=O)(=O)Nc2ccc(C(=O)NCC(c3ccco3)N3CCCCC3)cc2)c1 (stereo unspecified),,16,,inactive
CCOC(=O)CNC(=O)N1CCCC(C(=O)c2cc(C)c(OC)c(C)c2)C1 (stereo unspecified),,16.3,,inactive
CCC(=O)Oc1ccc2c(=O)c(-c3ccc4ccccc4n3)c(CC)oc2c1C,,1.88,,inactive
COC(=O)C1Cc2c([nH]c3ccccc23)CN1C(C)=O (stereo unspecified),2.74% (inactive),2.42,,
Cc1cc(=O)n2nc(N3CCC(C(=O)N4CCN(c5ccccc5)CC4)CC3)sc2n1,-24.2% (inactive),,,
O=c1nc(-c2ccccc2)cc(C(F)(F)F)[nH]1,-9.25% (inactive),-9.42,,
Cc1ccc(C)c(S(=O)(=O)NCc2ccc(C(=O)N3CC(C)OC(C)C3)cc2)c1 (stereo unspecified),-12.4% (inactive),-9.56,,
CCc1cccc(NC(=O)c2sc3nc4n(c(=O)c3c2C)CCC4)c1,,-22.1,5.8 µM (active),
COC(=O)Cn1c(=NC(=O)c2cc(OC)cc(OC)c2)sc2cc(OC)ccc21,,-0.279,,inactive
CN(C)N1C(=O)CC(C)(c2ccc([N+](=O)[O-])cc2)C1=O (stereo unspecified),-2.1% (inactive),-4.15,,
Cc1cccc(N2CCN(C(=O)C(Cc3ccccc3)NC(N)=O)CC2)c1C (stereo unspecified),5.13% (inactive),-3.7,,
CCN1C(=O)[C@@H]2[C@@H](c3ccc(-c4ccc5c(c4)OCO5)c(OC)c3)N3CCC[C@@]3(C(=O)OC)[C@@H]2C1=O,5.27% (inactive),-1.65,,
COc1ccc(C(=S)N2CCOCC2)cc1OC(=O)c1ccccc1Cl,-28.4% (inactive),11.8,,
COc1ccc(OC)c(C(=O)COC(=O)C(CCSC)NC(=O)COc2ccccc2)c1 (stereo unspecified),,,,inactive
C=C(C)Cn1c(SCC(=O)O)nnc1-c1ccc(C(C)(C)C)cc1,,-3.69,29.1 µM (active),
CCOC(=O)C(=O)NC(C)CCc1ccccc1 (stereo unspecified),-6.25% (inactive),-12.3,,
Cc1ccc(S(=O)(=O)NNC(=O)C2CCN(S(=O)(=O)c3ccc(C)cc3)CC2)cc1,-9.5% (inactive),1.57,,
O=C(Nc1ccc(F)cc1)/C(=C1/CCCCCN1)[N+](=O)[O-],-9.09% (inactive),18.2,,
O=C(CC(Sc1ccc(Br)cc1)C(=O)O)c1ccc(F)cc1 (stereo unspecified),-0.707% (inactive),-1.05,,
O=C(Nc1nccs1)c1ccccc1Br,8.98% (inactive),3.63,,
CN(C)c1ccc(NC(=O)C[n+]2ccccc2)cc1,22.6% (inactive),22.5,,
COc1ccc(C(=O)NCC(=O)O)cc1,,-3.91,16.4 µM (active),
Oc1ccc(/C=N/NC2=NCCCCC2)cc1,,1.27,9.2 µM (active),
